Data as given in ChEMBL document CHEMBL2218924, “A broad activity screen in support of a chemogenomic map for kinase signalling research and drug discovery” (Biochem J, 2013).

Tests used:
[1] = target: T1, Serine/threonine-protein kinase Sgk2 (Homo sapiens) (UniProt Q9HBY8); settings: at 1 µM
T1 sequence (whole entry): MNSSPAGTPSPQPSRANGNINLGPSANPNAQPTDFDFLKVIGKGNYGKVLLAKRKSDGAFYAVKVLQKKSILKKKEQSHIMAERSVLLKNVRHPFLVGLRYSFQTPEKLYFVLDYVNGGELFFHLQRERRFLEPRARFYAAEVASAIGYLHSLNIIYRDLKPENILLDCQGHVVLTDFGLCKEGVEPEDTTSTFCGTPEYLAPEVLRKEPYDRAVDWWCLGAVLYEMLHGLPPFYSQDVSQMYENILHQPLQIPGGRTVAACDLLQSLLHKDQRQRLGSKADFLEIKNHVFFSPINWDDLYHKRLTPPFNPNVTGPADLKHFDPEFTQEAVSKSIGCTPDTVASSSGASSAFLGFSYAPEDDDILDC

[2] = target: T1, Serine/threonine-protein kinase Sgk2 (Homo sapiens); settings: at 10 µM
[3] = target: T2, Serine/threonine-protein kinase Sgk3 (Homo sapiens) (UniProt Q96BR1); settings: at 10 µM
T2 sequence (whole entry): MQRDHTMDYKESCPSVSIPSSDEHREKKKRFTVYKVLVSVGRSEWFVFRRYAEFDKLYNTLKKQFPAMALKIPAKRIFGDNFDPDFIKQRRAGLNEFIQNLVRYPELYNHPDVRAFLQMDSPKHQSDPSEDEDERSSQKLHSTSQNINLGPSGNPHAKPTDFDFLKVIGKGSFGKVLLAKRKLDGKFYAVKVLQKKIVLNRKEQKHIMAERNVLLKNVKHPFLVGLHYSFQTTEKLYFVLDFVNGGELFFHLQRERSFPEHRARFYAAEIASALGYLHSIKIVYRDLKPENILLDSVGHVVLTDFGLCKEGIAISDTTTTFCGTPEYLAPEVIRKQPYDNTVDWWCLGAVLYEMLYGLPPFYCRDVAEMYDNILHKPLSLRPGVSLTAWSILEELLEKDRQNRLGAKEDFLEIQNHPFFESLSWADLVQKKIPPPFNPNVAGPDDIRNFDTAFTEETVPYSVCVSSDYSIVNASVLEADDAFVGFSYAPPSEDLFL

[4] = target: Serine/threonine-protein kinase SIK1 (Homo sapiens) (UniProt P57059); settings: at 1 µM
[5] = target: Serine/threonine-protein kinase SIK1 (Homo sapiens) (UniProt P57059); settings: at 10 µM
[6] = target: SRSF protein kinase 1 (Homo sapiens) (UniProt Q96SB4); settings: at 10 µM
[7] = target: SRSF protein kinase 2 (Homo sapiens) (UniProt P78362); settings: at 1 µM
[8] = target: SRSF protein kinase 2 (Homo sapiens) (UniProt P78362); settings: at 10 µM
[9] = target: Serine/threonine-protein kinase 33 (Homo sapiens) (UniProt Q9BYT3); settings: at 1 µM
[10] = target: Serine/threonine-protein kinase 33 (Homo sapiens) (UniProt Q9BYT3); settings: at 10 µM
[11] = target: Serine/threonine-protein kinase PLK2 (Homo sapiens) (UniProt Q9NYY3); settings: at 1 µM
[12] = target: Serine/threonine-protein kinase PLK2 (Homo sapiens) (UniProt Q9NYY3); settings: at 10 µM
[13] = target: Tyrosine-protein kinase SYK (Homo sapiens) (UniProt P43405); settings: at 1 µM
[14] = target: Tyrosine-protein kinase SYK (Homo sapiens) (UniProt P43405); settings: at 10 µM
[15] = target: T3, Mitogen-activated protein kinase kinase kinase 7 (Homo sapiens) (UniProt O43318); settings: at 1 µM
T3 sequence (whole entry): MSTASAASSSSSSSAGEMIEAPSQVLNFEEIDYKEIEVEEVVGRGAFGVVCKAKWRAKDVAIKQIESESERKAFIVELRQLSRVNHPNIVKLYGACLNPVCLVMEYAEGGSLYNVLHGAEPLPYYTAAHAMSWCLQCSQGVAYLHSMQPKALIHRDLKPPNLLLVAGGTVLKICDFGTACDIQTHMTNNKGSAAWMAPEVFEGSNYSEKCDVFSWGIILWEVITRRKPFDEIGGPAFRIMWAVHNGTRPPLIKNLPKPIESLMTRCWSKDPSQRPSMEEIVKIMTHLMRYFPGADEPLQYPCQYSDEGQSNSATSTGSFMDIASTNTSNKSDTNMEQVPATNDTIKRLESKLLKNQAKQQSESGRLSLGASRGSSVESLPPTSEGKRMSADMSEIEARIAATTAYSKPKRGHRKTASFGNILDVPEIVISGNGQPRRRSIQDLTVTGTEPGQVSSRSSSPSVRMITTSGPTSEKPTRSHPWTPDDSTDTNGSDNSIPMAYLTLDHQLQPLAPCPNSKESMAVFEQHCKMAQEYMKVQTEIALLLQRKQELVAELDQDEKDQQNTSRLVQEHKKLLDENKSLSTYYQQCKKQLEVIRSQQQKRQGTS

[16] = target: T3, Mitogen-activated protein kinase kinase kinase 7 (Homo sapiens); settings: at 10 µM
[17] = target: T4, Serine/threonine-protein kinase TAO1 (Homo sapiens) (UniProt Q7L7X3); settings: at 1 µM
T4 sequence (whole entry): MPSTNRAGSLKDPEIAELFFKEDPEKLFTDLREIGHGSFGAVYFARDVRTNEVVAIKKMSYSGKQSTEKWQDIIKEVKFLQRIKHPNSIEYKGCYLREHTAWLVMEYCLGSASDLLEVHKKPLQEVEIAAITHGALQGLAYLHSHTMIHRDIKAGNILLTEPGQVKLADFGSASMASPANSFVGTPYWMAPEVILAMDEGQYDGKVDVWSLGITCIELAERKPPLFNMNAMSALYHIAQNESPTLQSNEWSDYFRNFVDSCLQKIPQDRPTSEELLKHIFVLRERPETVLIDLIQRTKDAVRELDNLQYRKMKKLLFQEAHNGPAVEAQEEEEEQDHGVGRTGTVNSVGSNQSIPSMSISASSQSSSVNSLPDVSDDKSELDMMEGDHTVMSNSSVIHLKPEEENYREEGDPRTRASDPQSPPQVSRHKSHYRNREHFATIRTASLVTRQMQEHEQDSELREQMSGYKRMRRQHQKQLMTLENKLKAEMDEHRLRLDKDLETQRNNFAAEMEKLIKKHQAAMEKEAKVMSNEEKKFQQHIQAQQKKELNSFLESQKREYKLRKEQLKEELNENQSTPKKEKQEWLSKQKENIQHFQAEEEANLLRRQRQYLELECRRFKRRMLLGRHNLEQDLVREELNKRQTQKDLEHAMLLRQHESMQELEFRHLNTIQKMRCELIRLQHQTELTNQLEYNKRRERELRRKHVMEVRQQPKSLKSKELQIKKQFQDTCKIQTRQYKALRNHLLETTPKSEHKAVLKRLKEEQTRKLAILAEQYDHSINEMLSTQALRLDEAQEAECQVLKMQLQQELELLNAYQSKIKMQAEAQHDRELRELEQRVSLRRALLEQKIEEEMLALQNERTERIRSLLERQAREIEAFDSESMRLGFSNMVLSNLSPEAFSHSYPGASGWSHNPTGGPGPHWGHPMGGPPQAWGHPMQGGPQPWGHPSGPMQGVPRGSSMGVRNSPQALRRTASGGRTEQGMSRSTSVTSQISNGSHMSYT

[18] = target: T4, Serine/threonine-protein kinase TAO1 (Homo sapiens); settings: at 10 µM
[19] = target: T2, Serine/threonine-protein kinase Sgk3 (Homo sapiens); settings: at 1 µM
[20] = target: SRSF protein kinase 1 (Homo sapiens) (UniProt Q96SB4); settings: at 1 µM

SRSF protein kinase 1 (Homo sapiens), sequence (Q96SB4 whole entry): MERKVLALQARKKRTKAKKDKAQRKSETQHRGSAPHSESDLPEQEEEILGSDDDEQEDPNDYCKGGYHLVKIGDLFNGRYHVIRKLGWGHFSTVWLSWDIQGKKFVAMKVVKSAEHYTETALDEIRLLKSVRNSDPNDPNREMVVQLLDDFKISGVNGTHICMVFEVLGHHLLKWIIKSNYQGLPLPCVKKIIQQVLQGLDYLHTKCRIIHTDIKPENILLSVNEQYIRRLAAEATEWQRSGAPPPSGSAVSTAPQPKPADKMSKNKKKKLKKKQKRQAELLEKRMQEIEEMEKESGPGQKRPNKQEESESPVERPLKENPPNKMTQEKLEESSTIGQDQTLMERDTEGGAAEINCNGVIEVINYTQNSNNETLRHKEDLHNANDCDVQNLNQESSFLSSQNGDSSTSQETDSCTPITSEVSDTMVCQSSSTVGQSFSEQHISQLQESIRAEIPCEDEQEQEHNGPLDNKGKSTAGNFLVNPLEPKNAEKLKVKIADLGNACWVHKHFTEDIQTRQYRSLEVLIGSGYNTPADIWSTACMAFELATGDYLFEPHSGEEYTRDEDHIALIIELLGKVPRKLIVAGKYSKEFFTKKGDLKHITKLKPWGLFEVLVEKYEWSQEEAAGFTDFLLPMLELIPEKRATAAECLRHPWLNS
SRSF protein kinase 2 (Homo sapiens), sequence (P78362 whole entry, looked up): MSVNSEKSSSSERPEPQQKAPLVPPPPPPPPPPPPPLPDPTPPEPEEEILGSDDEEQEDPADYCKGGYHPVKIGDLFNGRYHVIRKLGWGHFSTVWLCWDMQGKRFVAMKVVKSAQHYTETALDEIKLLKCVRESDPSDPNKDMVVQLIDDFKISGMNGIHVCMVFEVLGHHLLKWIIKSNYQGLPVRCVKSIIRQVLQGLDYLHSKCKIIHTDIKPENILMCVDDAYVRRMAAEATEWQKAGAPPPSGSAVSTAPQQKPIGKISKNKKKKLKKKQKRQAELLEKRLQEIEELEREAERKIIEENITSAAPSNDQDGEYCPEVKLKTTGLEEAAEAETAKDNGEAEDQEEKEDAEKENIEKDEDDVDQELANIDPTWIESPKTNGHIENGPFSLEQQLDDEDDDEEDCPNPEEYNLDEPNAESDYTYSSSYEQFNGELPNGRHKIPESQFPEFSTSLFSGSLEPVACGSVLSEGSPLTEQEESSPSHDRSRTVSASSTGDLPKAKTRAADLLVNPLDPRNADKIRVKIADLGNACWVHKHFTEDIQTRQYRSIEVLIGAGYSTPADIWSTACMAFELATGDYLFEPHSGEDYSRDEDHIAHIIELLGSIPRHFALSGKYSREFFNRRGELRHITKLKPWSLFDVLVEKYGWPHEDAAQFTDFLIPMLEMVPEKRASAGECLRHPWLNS
Serine/threonine-protein kinase PLK2 (Homo sapiens), sequence (Q9NYY3 whole entry, looked up): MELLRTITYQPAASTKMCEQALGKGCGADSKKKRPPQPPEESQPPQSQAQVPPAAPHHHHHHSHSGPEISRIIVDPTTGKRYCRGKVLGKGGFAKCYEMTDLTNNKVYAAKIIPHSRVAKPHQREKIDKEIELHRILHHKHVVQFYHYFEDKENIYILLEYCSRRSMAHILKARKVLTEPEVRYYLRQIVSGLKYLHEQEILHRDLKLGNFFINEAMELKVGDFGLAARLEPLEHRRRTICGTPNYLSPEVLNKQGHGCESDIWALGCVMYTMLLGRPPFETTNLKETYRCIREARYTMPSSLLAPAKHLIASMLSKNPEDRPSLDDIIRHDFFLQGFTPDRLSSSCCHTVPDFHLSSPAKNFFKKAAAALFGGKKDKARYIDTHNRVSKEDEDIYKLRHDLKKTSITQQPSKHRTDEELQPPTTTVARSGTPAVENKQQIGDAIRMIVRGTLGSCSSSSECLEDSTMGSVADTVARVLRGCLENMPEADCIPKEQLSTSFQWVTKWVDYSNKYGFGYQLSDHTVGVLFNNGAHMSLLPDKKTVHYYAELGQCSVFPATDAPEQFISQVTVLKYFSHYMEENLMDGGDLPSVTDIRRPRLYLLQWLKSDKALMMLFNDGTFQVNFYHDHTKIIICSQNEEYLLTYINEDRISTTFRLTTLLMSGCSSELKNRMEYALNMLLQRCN
Serine/threonine-protein kinase 33 (Homo sapiens), sequence (Q9BYT3 whole entry, looked up): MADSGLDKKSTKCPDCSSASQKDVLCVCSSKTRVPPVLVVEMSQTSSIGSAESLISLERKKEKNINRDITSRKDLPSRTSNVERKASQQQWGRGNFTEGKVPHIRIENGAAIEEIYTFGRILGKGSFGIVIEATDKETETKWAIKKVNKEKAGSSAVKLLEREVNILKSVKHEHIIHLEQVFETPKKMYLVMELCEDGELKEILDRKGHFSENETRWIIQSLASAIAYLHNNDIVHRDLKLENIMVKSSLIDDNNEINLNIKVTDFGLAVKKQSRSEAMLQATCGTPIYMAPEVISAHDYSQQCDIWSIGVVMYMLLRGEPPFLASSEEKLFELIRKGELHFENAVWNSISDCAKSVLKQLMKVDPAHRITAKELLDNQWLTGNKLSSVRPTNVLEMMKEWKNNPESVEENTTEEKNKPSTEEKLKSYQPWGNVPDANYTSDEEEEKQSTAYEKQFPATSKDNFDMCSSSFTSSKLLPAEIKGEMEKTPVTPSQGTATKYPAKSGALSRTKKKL
Serine/threonine-protein kinase SIK1 (Homo sapiens), sequence (P57059 whole entry): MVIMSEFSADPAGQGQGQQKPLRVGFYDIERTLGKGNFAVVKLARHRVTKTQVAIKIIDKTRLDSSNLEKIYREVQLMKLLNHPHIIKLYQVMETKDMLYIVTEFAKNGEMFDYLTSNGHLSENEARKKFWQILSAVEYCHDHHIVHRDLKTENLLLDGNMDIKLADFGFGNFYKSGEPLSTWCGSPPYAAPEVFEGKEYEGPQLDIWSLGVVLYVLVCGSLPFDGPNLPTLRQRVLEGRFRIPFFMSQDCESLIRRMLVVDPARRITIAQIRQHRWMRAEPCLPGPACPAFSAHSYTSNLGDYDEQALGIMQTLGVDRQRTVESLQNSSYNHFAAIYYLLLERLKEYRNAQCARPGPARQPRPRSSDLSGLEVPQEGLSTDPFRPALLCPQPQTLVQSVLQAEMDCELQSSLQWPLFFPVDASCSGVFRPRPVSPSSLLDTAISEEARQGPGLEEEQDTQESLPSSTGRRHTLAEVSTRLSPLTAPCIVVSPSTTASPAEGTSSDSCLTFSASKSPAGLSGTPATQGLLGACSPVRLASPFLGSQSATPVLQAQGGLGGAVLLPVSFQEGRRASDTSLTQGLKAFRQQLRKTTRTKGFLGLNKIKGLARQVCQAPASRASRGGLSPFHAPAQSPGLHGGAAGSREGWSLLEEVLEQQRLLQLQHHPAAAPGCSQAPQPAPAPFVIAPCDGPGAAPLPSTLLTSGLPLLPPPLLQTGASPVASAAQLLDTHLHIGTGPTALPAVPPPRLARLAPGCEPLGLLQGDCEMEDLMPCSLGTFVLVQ

CCn1cnc2c(Nc3cccc(Cl)c3)nc(N[C@@H]3CCCC[C@@H]3N)nc21
residual activity [1]: 97%
residual activity [2]: 65%
residual activity [3]: 59%
residual activity [4]: 20%
residual activity [5]: 0%
residual activity [6]: 39%
residual activity [7]: 69%
residual activity [8]: 32%
residual activity [9]: 87%
residual activity [10]: 42%
residual activity [11]: 92%
residual activity [12]: 54%
residual activity [13]: 99%
residual activity [14]: 57%
residual activity [15]: 89%
residual activity [16]: 65%
residual activity [17]: 68%
residual activity [18]: 15%

O=C(c1cc2cc(O)ccc2[nH]1)c1cc2cc(O)ccc2[nH]1
residual activity [19]: 81%

COc1ccc2c(c1)/C(=C/c1cnc[nH]1)C(=O)N2
residual activity [2]: 32%
residual activity [19]: 100%
residual activity [3]: 53%
residual activity [4]: 145%
residual activity [5]: 48%
residual activity [6]: 98%
residual activity [10]: 53%
residual activity [15]: 75%
residual activity [16]: 21%
residual activity [17]: 41%
residual activity [18]: 7%

O=c1cc(-c2cccc3c2Sc2ccccc2S3)oc(N2CCOCC2)c1
residual activity [19]: 101%

CNc1cc2c(Nc3cccc(Br)c3)ncnc2cn1
residual activity [19]: 103%

COc1cc2ncnc(Nc3ccc(OCc4ccccc4)cc3)c2cc1OC
residual activity [1]: 89%
residual activity [2]: 96%
residual activity [19]: 115%
residual activity [3]: 108%
residual activity [4]: 82%
residual activity [5]: 103%
residual activity [20]: 102%
residual activity [6]: 116%
residual activity [7]: 108%
residual activity [8]: 104%
residual activity [9]: 100%
residual activity [10]: 105%
residual activity [11]: 108%
residual activity [12]: 105%
residual activity [13]: 116%
residual activity [14]: 82%
residual activity [15]: 99%
residual activity [16]: 96%
residual activity [17]: 108%
residual activity [18]: 91%

COc1ccc2c(c[n+](C)c3c4cc5c(cc4ccc23)OCO5)c1OC
residual activity [1]: 130%
residual activity [2]: 65%
residual activity [3]: 79%
residual activity [4]: 92%
residual activity [6]: 98%
residual activity [7]: 96%
residual activity [8]: 96%
residual activity [9]: 97%
residual activity [10]: 92%
residual activity [12]: 71%
residual activity [13]: 132%
residual activity [14]: 82%
residual activity [15]: 92%
residual activity [16]: 94%
residual activity [18]: 87%

CCN(CC)CCCCN1c2ccccc2Oc2ccc(Cl)cc21
residual activity [19]: 107%

CC(C)[C@H](CO)Nc1nc(Nc2cccc(Cl)c2)c2ncn(C(C)C)c2n1
residual activity [3]: 97%
residual activity [4]: 85%
residual activity [5]: 16%
residual activity [20]: 52%
residual activity [6]: -1%
residual activity [7]: 32%
residual activity [8]: 2%
residual activity [9]: 89%
residual activity [10]: 53%
residual activity [11]: 101%
residual activity [12]: 86%
residual activity [13]: 102%
residual activity [14]: 60%
residual activity [15]: 73%
residual activity [16]: 20%
residual activity [17]: 82%
residual activity [18]: 26%
